In all, about 68,000 sequences were measured (“fluorescence intensity (a.u.)”: median about 9,100, highest 2% from about 16,000 on). The sample as a whole holds a higher share of the highest values than the screen did.
target: OsWRKY34 (Oryza sativa, UniProt Q0JBA9 1-250); test: protein-binding microarray (RPBM); PBS, 2% BSA, 51.3 ng/ul salmon testes DNA, 50 uM zinc acetate, 200 nM TF, 25 C, 1 h; high values mean tight binding; conditions: protein: recombinant; tags: N-terminal polyhistidine and DsRed monomer fusion (pET32a); label: CyDye5-dUTP incorporated in the synthesized complementary strand; 3' TTTTT single-stranded linker to array surface; dsDNA, one strand shown
Sequence (Q0JBA9 entry or part of it): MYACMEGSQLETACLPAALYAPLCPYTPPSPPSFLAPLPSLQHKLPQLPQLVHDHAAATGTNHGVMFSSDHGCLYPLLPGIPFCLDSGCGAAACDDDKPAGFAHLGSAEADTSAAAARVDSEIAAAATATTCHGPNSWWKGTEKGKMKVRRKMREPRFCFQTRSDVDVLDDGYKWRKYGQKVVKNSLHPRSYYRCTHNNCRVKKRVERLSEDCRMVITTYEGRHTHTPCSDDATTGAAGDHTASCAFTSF
Method in brief: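 Transcription factors, each fused N-terminally to a polyhistidine tag and DsRed, were expressed in E. coli BL21-CodonPlus and purified on Ni–NTA. A custom Agilent array was made double-stranded by primer extension with Cy5-dUTP and blocked with 2% BSA. It was incubated with 200 nM protein in PBS, 2% BSA, salmon testes DNA and 50 µM zinc acetate at 25 °C for 1 h, then washed. The binding signal is per-feature fluorescence intensity (arbitrary units) read on an Axon 4000B scanner.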

Compared with “TTCACCCTCACTTTATTCATCTATAGTAGTTTCATCAGTTCGGAGTCACCTAGTGCAG”, “CCACTTTTGCAGATTGCAGGGCGCGCAGTACTGCCGACAGCGGAGTCACCTAGTGCAG” is higher in binding signal: 8060 fluorescence intensity (a.u.) for the first, 18900 fluorescence intensity (a.u.) for the second.

Going from “CTACTTTCACTCCCACCCACCCGACACAGCCGGAGCGCGCCGGAGTCACCTAGTGCAG” to “CACAGATCCACTCCATTGCTTCACTACTGCTTTGCTTTTGCGGAGTCACCTAGTGCAG”, the binding signal rises from 8630 fluorescence intensity (a.u.) to 11000 fluorescence intensity (a.u.).

Compared with “GCCTTTTTAACTTGTGCGACCGGTGTTCCGGGATTTTGGGCGGAGTCACCTAGTGCAG”, “TCTCCTCCATCATCGCAGCCAACTCCAACATCCTGAGCTCCGGAGTCACCTAGTGCAG” is lower in binding signal: 10900 fluorescence intensity (a.u.) for the first, 9510 fluorescence intensity (a.u.) for the second.

Compared with “CTTATTTGTAGCTTCCTTTTTTTTTCCTTTTTCTTTTATTCGGAGTCACCTAGTGCAG”, “TGTCGTCCTTCAGGCCAACTTTGTCTTCCTTTGTTTCGACCGGAGTCACCTAGTGCAG” is higher in binding signal: 10400 fluorescence intensity (a.u.) for the first, 16400 fluorescence intensity (a.u.) for the second.

Compared with “TTGTCTTCCTTTGTTTCGACTGGTCCAGTTTCGTCCTCTCCGGAGTCACCTAGTGCAG”, “TTTTTATATACCGGTAAATATCCGCTACCGTATTCGTTCCCGGAGTCACCTAGTGCAG” is lower in binding signal: 10300 fluorescence intensity (a.u.) for the first, 10200 fluorescence intensity (a.u.) for the second.

Compared with “GCCCTTTTCACGGTTTTTCCTGATCTTTCTGGGCTTTCTCCGGAGTCACCTAGTGCAG”, “TTATTTCCGCAAATCGTTCGCTATCCGGTATATTTTTGCACGGAGTCACCTAGTGCAG” is lower in binding signal: 18800 fluorescence intensity (a.u.) for the first, 17300 fluorescence intensity (a.u.) for the second.

Compared with “GTTTTTTTTTTTCCTTTCACTTCCTTCCTGGGCTTTATTTCGGAGTCACCTAGTGCAG”, “AAAATGTTGTTTTTTTCTTCACTTTTGTTTTCCTTTTTTTCGGAGTCACCTAGTGCAG” is lower in binding signal: 17300 fluorescence intensity (a.u.) for the first, 9300 fluorescence intensity (a.u.) for the second.

Going from “TCGTTCCTTCCTGTTGTTTCCTTTTCTTTTCCTTTATTTTCGGAGTCACCTAGTGCAG” to “AATCTGTTTTTTGCTTTTTTGCCCTTTTCACGGTTTTTCCCGGAGTCACCTAGTGCAG”, the binding signal rises from 8070 fluorescence intensity (a.u.) to 10800 fluorescence intensity (a.u.).

Going from “CACAACTTTTCGTTTTTTATATTTGCACAAATTTTTTAATCGGAGTCACCTAGTGCAG” to “CAGACTTTTCAGCTTCGGTTTCCCTTGTTTCTGATCTTTCCGGAGTCACCTAGTGCAG”, the binding signal falls from 8650 fluorescence intensity (a.u.) to 8440 fluorescence intensity (a.u.).

Going from “ATACGTCATTTGTATTTGAGTCGGTTTTTAAGTTCCTCCGCGGAGTCACCTAGTGCAG” to “TTTTGCAAAGCATTCCTCGCGCTTTCAGCTAATTACGCATCGGAGTCACCTAGTGCAG”, the binding signal falls from 12200 fluorescence intensity (a.u.) to 8500 fluorescence intensity (a.u.).

Compared with “CACCAACGCGTCCCCACCGTGTCGCCTCCTGATTGGTTGTCGGAGTCACCTAGTGCAG”, “GCTTCACCTTCGGCTTCGACTTCGGCTTCGTTTCCTCTTCCGGAGTCACCTAGTGCAG” is higher in binding signal: 12100 fluorescence intensity (a.u.) for the first, 18600 fluorescence intensity (a.u.) for the second.

First: GTTGGGCTTCCTTATTGGGTTGGGCTACCTGTCTGATTTTCGGAGTCACCTAGTGCAG
Second: AGGTTATTTTTTCCTTACCTTTTTTTTTTCTGATACTACTCGGAGTCACCTAGTGCAG
The binding signal of the first is higher: 16600 fluorescence intensity (a.u.) for the first, 9920 fluorescence intensity (a.u.) for the second.

First: GTCGTTCGCTCTTTTATCCTTTTCGGACAATTTCACTTTCCGGAGTCACCTAGTGCAG
Second: TTGTTACTACATTTCCTGTACTATTTTACTGTCTGATTTACGGAGTCACCTAGTGCAG
The binding signal of the first is higher: 19200 fluorescence intensity (a.u.) for the first, 8460 fluorescence intensity (a.u.) for the second.

First: TGTTTTCACTTTCCTCTTCAGTCTTCTTCCTTCTTTCGTTCGGAGTCACCTAGTGCAG
Second: GTCCTCGTTTTTTTTTTCCTTCTCTTTTTCTTTTCCTTTTCGGAGTCACCTAGTGCAG
The binding signal of the first is lower: 9140 fluorescence intensity (a.u.) for the first, 9450 fluorescence intensity (a.u.) for the second.

First: CTCTCGCTCTTTTATTTTTTTTCCTTGTTTCCTTTCGTGTCGGAGTCACCTAGTGCAG
Second: TTATTTTTCGTTCCTTCTTTTTTTCTCTCTCACTTTTCTCCGGAGTCACCTAGTGCAG
The binding signal of the first is higher: 12100 fluorescence intensity (a.u.) for the first, 11300 fluorescence intensity (a.u.) for the second.

Compared with “GCTCGCCGCGTGCTCTCGTCATCCATCCGACCCACGCCCGCGGAGTCACCTAGTGCAG”, “ATTTTATATGATTTCTTACAGACTTTTTTTATCATTTTACCGGAGTCACCTAGTGCAG” is lower in binding signal: 11000 fluorescence intensity (a.u.) for the first, 9760 fluorescence intensity (a.u.) for the second.

Compared with “GCATTGGTTGGTGGTTTGGTGACGGCTTCGTTGTAGGCCTCGGAGTCACCTAGTGCAG”, “TCCTCTCTCTCTCTCTCTCTCTCTCCTCCTTTGGAGTTGTCGGAGTCACCTAGTGCAG” is higher in binding signal: 9760 fluorescence intensity (a.u.) for the first, 10500 fluorescence intensity (a.u.) for the second.

First: CGTCCAGTCCGCTCCCTCCCTCATTCATTCGGTTCGGTAACGGAGTCACCTAGTGCAG
Second: CGTCGACGACGTCTCGATCGATCGGTGGTGGTGGTGGTGGCGGAGTCACCTAGTGCAG
The binding signal of the first is higher: 8870 fluorescence intensity (a.u.) for the first, 8540 fluorescence intensity (a.u.) for the second.

Going from “CTCGTGGTCAAATCTGAATATCCGATACTTCCGTTTCAAACGGAGTCACCTAGTGCAG” to “ACCGTCTCATCTTCTTCTTCCTCCTCCTCTGATCTTCTCCCGGAGTCACCTAGTGCAG”, the binding signal falls from 8300 fluorescence intensity (a.u.) to 8220 fluorescence intensity (a.u.).

Compared with “TCACCACTGCTGCTCTCGCTGCCGTCCTTGTTCTTCGCGCCGGAGTCACCTAGTGCAG”, “GCGCTCGCCGCTGCCGCAAGCTCGCCTCCGACCCCGGCCACGGAGTCACCTAGTGCAG” is higher in binding signal: 8110 fluorescence intensity (a.u.) for the first, 9530 fluorescence intensity (a.u.) for the second.

First: CGCCTCGCGGCAGGCAGCCGAGCTGTCTCCAACCGTGCCGCGGAGTCACCTAGTGCAG
Second: ACCAACCAACCACTGCTCTCGCCGCGCCGTCCTCTTCATCCGGAGTCACCTAGTGCAG
The binding signal of the first is higher: 37300 fluorescence intensity (a.u.) for the first, 18200 fluorescence intensity (a.u.) for the second.
